The source made the active and inactive calls. How the source made its calls: active means hit-call score of the fitted dose curve at least 0.9, where 1 is the maximum; inactive means score below 0.9.
Assays:
[1] = read-out: Cyclin D2 (CCND2), CCND2 (gene 894); assay: LTEA_HepaRG_CCND2: Life Technologies and Expression Analysis (LTEA) Assay for Cyclin D2 (CCND2) using HepaRG (AID 2283449); conditions: mRNA level, 48 h; actives raise or lower the signal;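 further: CCND2 transcript measured by TaqMan qRT-PCR and normalised to three housekeeping genes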
Outline: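 Chemicals in 0.5% DMSO, eight half-log concentrations from 100 uM top, were applied in duplicate for 48 h to human HepaRG cells in serum-free induction medium. CCND2 mRNA by TaqMan qRT-PCR, normalised to ACTB/GAPDH/POLR2A; bidirectional fit versus DMSO.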

[2] = read-out: Cyclin Dependent Kinase Inhibitor 1A (CDKN1A), CDKN1A (gene 1026); assay: LTEA_HepaRG_CDKN1A: Life Technologies and Expression Analysis (LTEA) Assay for Cyclin Dependent Kinase Inhibitor 1A (CDKN1A) using HepaRG (AID 2283450); conditions: mRNA level, 48 h; actives raise or lower the signal
Outline: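 HepaRG, 48 h dosing, 8-pt half-log series from 100 uM top, 0.5% DMSO vehicle, duplicates. Readout: TaqMan qRT-PCR of CDKN1A transcript, housekeeping-normalized (ACTB, GAPDH, POLR2A). Up/down curve fit relative to DMSO.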

[3] = read-out: Cyclin D1 (CCND1), CCND1 (gene 595); assay: LTEA_HepaRG_CCND1: Life Technologies and Expression Analysis (LTEA) Assay for Cyclin D1 (CCND1) using HepaRG (AID 2283451); conditions: mRNA level, 48 h; actives raise or lower the signal
Outline: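 qRT-PCR (Fluidigm 96.96 array) read-out of transcript level, housekeeping-normalized (ACTB/GAPDH/POLR2A). HepaRG cells, 48 h chemical exposure, 8-point half-log series from 100 uM, 0.5% DMSO vehicle; gain or loss relative to DMSO baseline.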

[4] = read-out: catalase (CAT), CAT (gene 847); assay: LTEA_HepaRG_CAT: Life Technologies and Expression Analysis (LTEA) Assay for catalase (CAT) using HepaRG (AID 2283452); conditions: mRNA level, 48 h; actives raise or lower the signal
Outline: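 HepaRG cells in serum-free induction medium, 0.5% DMSO vehicle, exposed 48 h in duplicate over 8 half-log concentrations from 100 uM. CAT mRNA measured by qRT-PCR, normalized to ACTB, GAPDH, POLR2A; bidirectional fit versus DMSO.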

[5] = read-out: flavin-containing dimethylaniline monooxygenases 3 (FMO3), FMO3 (gene 2328); assay: LTEA_HepaRG_FMO3: Life Technologies and Expression Analysis (LTEA) Assay for flavin-containing dimethylaniline monooxygenases 3 (FMO3) using HepaRG (AID 2283453); conditions: mRNA level, 48 h; actives raise or lower the signal
Outline: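 Differentiated HepaRG cells in serum-free induction medium, exposed 48 h in duplicate to 8 half-log concentrations up to 100 uM in 0.5% DMSO. FMO3 mRNA by qRT-PCR, normalized to ACTB, GAPDH, POLR2A; bidirectional fit vs DMSO.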

[6] = read-out: Cytochrome P450 (CYP1A1), CYP1A1 (gene 1543); assay: LTEA_HepaRG_CYP1A1: Life Technologies and Expression Analysis (LTEA) Assay for Cytochrome P450 (CYP1A1) using HepaRG (AID 2283454); conditions: mRNA level, 48 h; actives raise or lower the signal
Outline: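 qRT-PCR read-out: CYP1A1 transcript normalized to three housekeeping genes, fitted bidirectionally against 0.5% DMSO vehicle baseline. Human HepaRG cells, 48 h chemical exposure, 8-point half-log series topping at 100 uM.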

[7] = read-out: CFLAR gene, CFLAR (gene 8837); assay: LTEA_HepaRG_CFLAR: Life Technologies and Expression Analysis (LTEA) Assay for CFLAR gene using HepaRG (AID 2283455); conditions: mRNA level, 48 h; actives raise or lower the signal
Outline: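 Differentiated HepaRG cells in serum-free induction medium were exposed 48 h in duplicate to eight half-log concentrations up to 100 uM in 0.5% DMSO; mRNA measured by TaqMan qRT-PCR, normalized to ACTB, GAPDH, POLR2A; bidirectional fitting versus DMSO.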

[8] = read-out: Forkhead box O1 (FOXO1), FOXO1 (gene 2308); assay: LTEA_HepaRG_FOXO1: Life Technologies and Expression Analysis (LTEA) Assay for Forkhead box O1 (FOXO1) using HepaRG (AID 2283456); conditions: mRNA level, 48 h; actives raise or lower the signal
Outline: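 Differentiated HepaRG cells, in serum-free induction medium with 0.5% DMSO, exposed 48 h in duplicate to 8-point half-log series from 100 uM. FOXO1 mRNA measured by TaqMan qRT-PCR, normalized to ACTB, GAPDH, POLR2A; bidirectional fit versus DMSO.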

[9] = read-out: growth arrest and DNA damage 45 (GADD45A), GADD45A (gene 1647); assay: LTEA_HepaRG_GADD45A: Life Technologies and Expression Analysis (LTEA) Assay for growth arrest and DNA damage 45 (GADD45A) using HepaRG (AID 2283458); conditions: mRNA level, 48 h; actives raise or lower the signal
Outline: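 Cells plated and cultured 48 h, switched to serum-free induction medium, then dosed for 48 h (100 uM top, half-log dilutions, 0.5% DMSO). RNA was isolated and transcript measured by Fluidigm qRT-PCR.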

[10] = read-out: Forkhead box O3 (FOXO3), FOXO3 (gene 2309); assay: LTEA_HepaRG_FOXO3: Life Technologies and Expression Analysis (LTEA) Assay for Forkhead box O3 (FOXO3) using HepaRG (AID 2283459); conditions: mRNA level, 48 h; actives raise or lower the signal
Outline: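 Differentiated human HepaRG cells, 48 h post-plating, exposed in duplicate for 48 h in serum-free induction medium; 8-point half-log series from 100 uM in 0.5% DMSO. FOXO3 mRNA by TaqMan qRT-PCR, normalized to ACTB/GAPDH/POLR2A; bidirectional fit versus DMSO.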

[11] = read-out: growth arrest and DNA damage 45 (GADD45B), GADD45B (gene 4616); assay: LTEA_HepaRG_GADD45B: Life Technologies and Expression Analysis (LTEA) Assay for growth arrest and DNA damage 45 (GADD45B) using HepaRG (AID 2283461); conditions: mRNA level, 48 h; actives raise or lower the signal
Outline: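 qRT-PCR read-out (Fluidigm TaqMan, housekeeping-normalized) of mRNA change in human HepaRG cells after 48 h chemical exposure; 8-point curve, top 100 uM, half-log steps, 0.5% DMSO vehicle; gain or loss fitted relative to DMSO baseline.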

[12] = read-out: ABC Transporter (ABCC3), ABCC3 (gene 8714); assay: LTEA_HepaRG_ABCC3: Life Technologies and Expression Analysis (LTEA) Assay for ABC Transporter (ABCC3) using HepaRG (AID 2283462); conditions: mRNA level, 48 h; actives raise or lower the signal
Outline: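 qRT-PCR read-out of ABCC3 transcript, normalized to three housekeeping genes (ACTB, GAPDH, POLR2A), after 48 h chemical exposure of human HepaRG cells. Eight half-log concentrations, highest 100 uM, in 0.5% DMSO; gain or loss fitted relative to DMSO baseline.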

[13] = read-out: ABC Transporter (ABCB11), ABCB11 (gene 8647); assay: LTEA_HepaRG_ABCB11: Life Technologies and Expression Analysis (LTEA) Assay for ABC Transporter (ABCB11) using HepaRG (AID 2283463); conditions: mRNA level, 48 h; actives raise or lower the signal
Outline: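 Differentiated human HepaRG cells in serum-free induction medium, dosed in duplicate for 48 h. Eight-point half-log series from 100 uM in 0.5% DMSO; ABCB11 mRNA by qRT-PCR, normalized to ACTB, GAPDH, POLR2A, fitted bidirectionally versus DMSO.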

[14] = read-out: ABC Transporter (ABCC2), ABCC2 (gene 1244); assay: LTEA_HepaRG_ABCC2: Life Technologies and Expression Analysis (LTEA) Assay for ABC Transporter (ABCC2) using HepaRG (AID 2283464); conditions: mRNA level, 48 h; actives raise or lower the signal
Outline: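 qRT-PCR (TaqMan, Fluidigm array) read-out of ABCC2 mRNA, normalized to three housekeeping genes. Differentiated HepaRG cells were treated 48 h in serum-free induction medium with 8-point half-log series from 100 uM in 0.5% DMSO; curves fitted bidirectionally relative to DMSO.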

[15] = read-out: Broad substrate specificity ATP-binding cassette transporter ABCG2 (Homo sapiens) (UniProt Q9UNQ0); assay: LTEA_HepaRG_ABCG2: Life Technologies and Expression Analysis (LTEA) Assay for ABC Transporter (ABCG2) using HepaRG (AID 2283465); conditions: mRNA level, 48 h; actives raise or lower the signal
Outline: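 Differentiated HepaRG cells were exposed for 48 h in serum-free induction medium to 8 half-log concentrations, top 100 uM, in 0.5% DMSO. ABCG2 mRNA was measured by qRT-PCR, normalized to ACTB, GAPDH and POLR2A, with bidirectional fitting versus DMSO.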

[16] = read-out: ATP-citrate lyase (ACLY), ACLY (gene 47); assay: LTEA_HepaRG_ACLY: Life Technologies and Expression Analysis (LTEA) Assay for ATP-citrate lyase (ACLY) using HepaRG (AID 2283466); conditions: mRNA level, 48 h; actives raise or lower the signal
Outline: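 Differentiated HepaRG cells exposed 48 h in serum-free induction medium to eight half-log concentrations up to 100 uM in 0.5% DMSO, duplicates. Transcript measured by Fluidigm TaqMan qRT-PCR, normalized to ACTB, GAPDH, POLR2A; bidirectional fit versus DMSO.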

[17] = read-out: Peroxisomal acyl-coenzyme A oxidase 1 (ACOX1) gene, ACOX1 (gene 51); assay: LTEA_HepaRG_ACOX1: Life Technologies and Expression Analysis (LTEA) Assay for Peroxisomal acyl-coenzyme A oxidase 1 (ACOX1) gene using HepaRG (AID 2283467); conditions: mRNA level, 48 h; actives raise or lower the signal
Outline: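 HepaRG cells, plated 48 h then switched to serum-free induction medium, were exposed in duplicate for 48 h to 8-point half-log concentrations up to 100 uM in 0.5% DMSO. ACOX1 mRNA was measured by qRT-PCR, normalized to ACTB/GAPDH/POLR2A, and fitted bidirectionally versus DMSO.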

[18] = read-out: Alkaline Phosphatase, Placental (ALPP) gene, ALPP (gene 250); assay: LTEA_HepaRG_ALPP: Life Technologies and Expression Analysis (LTEA) Assay for Alkaline Phosphatase, Placental (ALPP) gene using HepaRG (AID 2283468); conditions: mRNA level, 48 h; actives raise or lower the signal
Outline: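 qRT-PCR readout of ALPP mRNA (Fluidigm TaqMan), normalized to ACTB/GAPDH/POLR2A, after 48 h chemical exposure of HepaRG cells; 8-point half-log series, top 100 uM, 0.5% DMSO vehicle. Bidirectional curve fit versus DMSO baseline.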

[19] = read-out: ABC Transporter (ABCB1), ABCB1 (gene 5243); assay: LTEA_HepaRG_ABCB1: Life Technologies and Expression Analysis (LTEA) Assay for ABC Transporter (ABCB1) using HepaRG (AID 2283460); conditions: mRNA level, 48 h; actives raise or lower the signal
Outline: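 HepaRG cells exposed in duplicate for 48 h in serum-free induction medium to eight half-log concentrations up to 100 uM in 0.5% DMSO. ABCB1 mRNA quantified by qRT-PCR, normalised to ACTB, GAPDH and POLR2A; fitted bidirectionally versus DMSO.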

[20] = CEETOX_H295R_TESTO: CeeTox H295R High-throughput Steroidogenesis Assay for Testosterone (TESTO) (AID 2283457); conditions: actives raise or lower the signal;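 further: cells exposed to chemicals for 48 h before medium collection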
Outline: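 Readout: testosterone quantified by HPLC-MS/MS (C18, ESI positive) after MTBE liquid-liquid extraction of culture medium. Cells were H295R, 48 h chemical exposure per OECD 456 with modifications. Gain or loss of signal fitted relative to DMSO.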

Measured: AC50

Chain of Broad substrate specificity ATP-binding cassette transporter ABCG2 (Homo sapiens) (Q9UNQ0 whole entry, looked up): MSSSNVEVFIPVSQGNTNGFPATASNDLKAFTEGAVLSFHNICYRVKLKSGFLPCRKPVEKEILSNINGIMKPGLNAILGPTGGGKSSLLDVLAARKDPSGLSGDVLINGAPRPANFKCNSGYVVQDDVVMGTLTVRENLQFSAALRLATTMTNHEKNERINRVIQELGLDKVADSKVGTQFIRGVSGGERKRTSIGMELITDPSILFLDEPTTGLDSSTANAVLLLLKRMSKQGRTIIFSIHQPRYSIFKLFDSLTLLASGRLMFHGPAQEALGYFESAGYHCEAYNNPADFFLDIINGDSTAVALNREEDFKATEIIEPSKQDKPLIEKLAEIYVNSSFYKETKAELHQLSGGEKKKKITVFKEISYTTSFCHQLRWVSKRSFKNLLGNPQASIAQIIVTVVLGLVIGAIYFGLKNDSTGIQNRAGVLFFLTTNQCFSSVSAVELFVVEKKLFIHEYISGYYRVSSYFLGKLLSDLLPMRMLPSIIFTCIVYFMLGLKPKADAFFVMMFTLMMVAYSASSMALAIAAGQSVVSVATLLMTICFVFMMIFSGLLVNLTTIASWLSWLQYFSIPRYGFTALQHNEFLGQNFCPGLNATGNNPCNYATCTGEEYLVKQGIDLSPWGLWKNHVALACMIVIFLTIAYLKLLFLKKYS

CCNc1cccc(C)c1
active: [6] 50 µM
not listed: [19] | [20]
inactive: all other assays above

COc1cc(S(=O)(=O)O)c(C)cc1N=Nc1c(O)ccc2cc(S(=O)(=O)O)ccc12
not listed: [6] | [20]
inactive: all other assays above

CCCCN(CCCC)CCCC
not listed: [3] | [20]
inactive: all other assays above

CC1(C)CC(N=C=O)CC(C)(CN=C=O)C1 (stereo not given)
active: [13] 50 µM
not listed: [3] | [20]
inactive: all other assays above

CC=Cc1ccc(O)c(OC)c1
active: [6] 50 µM
not listed: [3] | [20]
inactive: all other assays above

CN1CCCC1=O
active: [6] 50 µM
not listed: [3] | [20]
inactive: all other assays above

Nc1ccc(S(=O)(=O)c2ccc(N)cc2)cc1
not listed: [3] | [20]
inactive: all other assays above

Nc1ccc2c(c1)C(=O)c1ccccc1C2=O
active: [2] 26.8 µM | [4] 1.57 µM | [5] 12 µM | [6] 6.31 µM | [7] 3.31 µM | [10] 3 µM | [11] 9.75 µM | [13] 4.81 µM | [15] 10.4 µM
not listed: [3] | [20]
inactive: all other assays above

C[Si]1(C)O[Si](C)(C)O[Si](C)(C)O[Si](C)(C)O1
not listed: [16] | [19] | [20]
inactive: all other assays above

COc1ccc2c(c1)c(CC(=O)O)c(C)n2C(=O)c1ccc(Cl)cc1
not listed: [13] | [19] | [20]
inactive: all other assays above

Cc1ccccc1Cl
active: [6] 50 µM
not listed: [19] | [20]
inactive: all other assays above

Cc1nc(-c2ccc3c(c2)CCN(CCC2CCC(NC(=O)/C=C/c4ccc(F)cc4)CC2)CC3)no1 (stereo not given)
active: [6] 23.2 µM | [20] 0.248 µM
not listed: [3] | [19]
inactive: all other assays above

COC(=O)c1ccc(O)cc1
not listed: [3] | [20]
inactive: all other assays above

OC[C@@H](O)[C@@H](O)[C@H](O)[C@H](O)CO
not listed: [19] | [20]
inactive: all other assays above
